Several values for one entry are separate records, joined by “and”; a condition that tells them apart may be missing. Identical values can stand only once. Out of some 5,500 compounds screened, about 2,000 (36%) were called active. Not shown: some 18% with an inconclusive outcome. Cut-off read from the data, not from the text of the source: active = normalized growth mostly below about 0.91 (no sharp cut-off); inconclusive = no clear call, values can overlap the other calls; inactive = mostly above about 0.92. Some of the results follow.
Test: chemical genetic growth profiling, strain panel (AID 1159580);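 note: tested at 20 µM; growth read once vehicle control cultures reached saturation at 30 °C; 1 = growth at the plate median or of vehicle wells; lower values mean less growth of the strain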
Conditions: S. cerevisiae deletion strains, growth OD

Measured: normalized growth

CC(=O)OC1CCC2(C)C(=CC=C3C2CCC2(C)C3CCC2C(C)/C=C/C(C)C(C)C)C1(C)C (configuration not stated)
inactive: locus YAL021C, strain ccr4, stronger effect = lower value 0.994 | locus YAL026C, strain drs2, stronger effect = lower value 1.02 | locus YAL030W, strain snc1, stronger effect = lower value 1.02 | locus YBL061C, strain skt5, stronger effect = lower value 1.02 | locus YBR009C, strain hhf1, stronger effect = lower value 1.01 | locus YBR021W, strain FUR4, stronger effect = lower value 1.02 | locus YBR023C, strain chs3, stronger effect = lower value 1.03 | locus YBR171W, strain sec66, stronger effect = lower value 1.04 | locus YBR229C, strain ROT2, stronger effect = lower value 1.01 | locus YBR231C, strain swc5, stronger effect = lower value 1.04 | locus YBR279W, strain paf1, stronger effect = lower value 1.02 | locus YCL011C, strain gbp2, stronger effect = lower value 1.03 | locus YCL016C, strain dcc1, stronger effect = lower value 1.01 | locus YCL029C, strain bik1, stronger effect = lower value 1.01 | locus YCL069W, strain vba3, stronger effect = lower value 1.02 | locus YCR088W, strain abp1, stronger effect = lower value 1.03 | locus YDL005C, strain med2, stronger effect = lower value 1.04 | locus YDL035C, strain GPR1, stronger effect = lower value 1.03 | locus YDL040C, strain nat1, stronger effect = lower value 1.02 | locus YDL074C, strain BRE1, stronger effect = lower value 1.06 | locus YDL101C, strain DUN1, stronger effect = lower value 1.02 | locus YDL185W, strain tfp1, stronger effect = lower value 0.993 | locus YDL192W, strain arf1, stronger effect = lower value 1 | locus YDR001C, strain nth1, stronger effect = lower value 1.03 | locus YDR069C, strain doa4, stronger effect = lower value 1.02 | locus YDR101C, strain arx1, stronger effect = lower value 0.974 | locus YDR137W, strain rgp1, stronger effect = lower value 1.03 | locus YDR159W, strain sac3, stronger effect = lower value 1.04 | locus YDR162C, strain NBP2, stronger effect = lower value 0.995 | locus YDR195W, strain ref2 1.05 | locus YDR297W, strain sur2, stronger effect = lower value 1.02 | locus YDR318W, strain mcm21, stronger effect = lower value 1 | locus YDR334W, strain swr1, stronger effect = lower value 1.03 | locus YDR335W, strain msn5, stronger effect = lower value 1.02 | locus YDR388W, stronger effect = lower value 1.02 | locus YDR392W, strain spt3, stronger effect = lower value 0.992 | locus YDR502C, strain sam2, stronger effect = lower value 0.989 | locus YEL003W, strain gim4, stronger effect = lower value 1.03 | locus YEL037C, strain rad23, stronger effect = lower value 1.02 | locus YEL061C, strain CIN8 (second series), stronger effect = lower value 1.04 | locus YEL061C, strain CIN8, stronger effect = lower value 1.01 | locus YER015W, strain faa2, stronger effect = lower value 1.03 | locus YER016W, strain bim1, stronger effect = lower value 1.02 | locus YER110C, stronger effect = lower value 1.01 | locus YER111C, strain swi4, stronger effect = lower value 1.02 | locus YER155C, strain BEM2 (second series), stronger effect = lower value 1.05 | locus YER155C, strain BEM2, stronger effect = lower value 0.998 | locus YER167W, strain BCK2, stronger effect = lower value 1.04 | locus YFR010W, strain ubp6, stronger effect = lower value 1.04 | locus YGL078C, strain dbp3, stronger effect = lower value 0.987 | locus YGL086W, strain mad1, stronger effect = lower value 0.994 | locus YGL167C, strain pmr1, stronger effect = lower value 1.02 | locus YGL173C, strain kem1, stronger effect = lower value 1.03 | locus YGL227W, strain vid30, stronger effect = lower value 1.03 | locus YGL240W, strain doc1, stronger effect = lower value 1 | locus YGL248W, strain PDE1, stronger effect = lower value 1.01 | locus YGL253W, strain hxk2, stronger effect = lower value 1.03 | locus YGR078C, strain PAC10, stronger effect = lower value 1.04 | locus YGR135W, strain pre9, stronger effect = lower value 0.996 | locus YGR252W, strain gcn5, stronger effect = lower value 1.03 | locus YHR013C, strain ard1, stronger effect = lower value 1.03 | locus YHR027C, strain rpn1, stronger effect = lower value 1.04 | locus YHR030C, strain SLT2, stronger effect = lower value 1.01 and 0.996 | locus YHR079C, strain IRE1 (second series), stronger effect = lower value 0.998 | locus YHR079C, strain IRE1, stronger effect = lower value 1.03 | locus YHR094C, strain hxt1, stronger effect = lower value 0.991 | locus YHR129C, strain ARP1, stronger effect = lower value 1.03 | locus YHR142W, strain chs7, stronger effect = lower value 1.05 | locus YHR200W, strain rpn10, stronger effect = lower value 0.986 | locus YIL066C, strain RNR3, stronger effect = lower value 1.03 | locus YIL073C, strain SPO22, stronger effect = lower value 1.03 | locus YIL125W, strain kgd1, stronger effect = lower value 1 | locus YIR030C, strain dcg1, stronger effect = lower value 1 | locus YJL092W, strain hpr5, stronger effect = lower value 1.03 | locus YJL095W, strain BCK1 (second series), stronger effect = lower value 1.02 | locus YJL095W, strain BCK1, stronger effect = lower value 1.03 and 0.996 | locus YJL115W, strain asf1, stronger effect = lower value 1.03 | locus YJL129C, strain trk1, stronger effect = lower value 1.05 | locus YJL134W, strain LCB3, stronger effect = lower value 1.01 | locus YJL154C, strain vps35, stronger effect = lower value 1.03 | locus YJL164C, strain tpk1, stronger effect = lower value 1.01 | locus YJL166W, strain qcr8, stronger effect = lower value 1.02 | locus YJL168C, strain set2, stronger effect = lower value 1 | locus YJL187C, strain SWE1 (second series), stronger effect = lower value 1.03 | locus YJL187C, strain SWE1, stronger effect = lower value 1.04 | locus YJR043C, strain POL32, stronger effect = lower value 1.03 | locus YJR066W, strain TOR1, stronger effect = lower value 0.936 | locus YKL009W, strain mrt4, stronger effect = lower value 1.01 | locus YKL068W, stronger effect = lower value 1.01 | locus YKL085W, strain MDH1 (second series), stronger effect = lower value 1 | locus YKL085W, strain MDH1, stronger effect = lower value 1 | locus YKL160W, strain elf1, stronger effect = lower value 0.997 | locus YKR001C, strain vps1, stronger effect = lower value 0.988 | locus YKR026C, strain gcn3, stronger effect = lower value 1.03 | locus YKR091W, strain srl3, stronger effect = lower value 1.03 | locus YLL001W, strain dnm1, stronger effect = lower value 1.01 | locus YLL026W, stronger effect = lower value 1.02 | locus YLL041C, strain sdh2, stronger effect = lower value 1.02 | locus YLR027C, strain aat2, stronger effect = lower value 1 | locus YLR039C, strain RIC1, stronger effect = lower value 1.04 | locus YLR058C, strain SHM2, stronger effect = lower value 1.01 | locus YLR102C, strain apc9, stronger effect = lower value 0.988 | locus YLR113W, strain HOG1, stronger effect = lower value 0.995 | locus YLR221C, strain rsa3, stronger effect = lower value 1.02 | locus YLR258W, strain gsy2, stronger effect = lower value 1 | locus YLR262C, strain YPT6 (second series), stronger effect = lower value 1.01 | locus YLR262C, strain YPT6, stronger effect = lower value 1.07 | locus YLR268W, strain sec22, stronger effect = lower value 0.998 | locus YLR320W, strain mms22, stronger effect = lower value 1.03 | locus YLR330W, strain CHS5, stronger effect = lower value 1.02 | locus YLR342W, strain FKS1 (second series), stronger effect = lower value 1.12 | locus YLR342W, strain FKS1, stronger effect = lower value 1.02 | locus YLR357W, strain rsc2, stronger effect = lower value 1.06 | locus YLR370C, strain arc18, stronger effect = lower value 1.06 | locus YLR371W, strain rom2, stronger effect = lower value 1.01 | locus YLR384C, strain iki3, stronger effect = lower value 1.03 | locus YLR418C, strain cdc73, stronger effect = lower value 1.02 | locus YML016C, strain PPZ1, stronger effect = lower value 1 | locus YML032C, strain rad52, stronger effect = lower value 1 | locus YML120C, strain ndi1, stronger effect = lower value 1.02 | locus YML124C, strain tub3, stronger effect = lower value 0.987 | locus YMR058W, strain fet3, stronger effect = lower value 1.05 | locus YMR078C, strain ctf18, stronger effect = lower value 0.998 | locus YMR125W, strain sto1, stronger effect = lower value 1.03 | locus YMR129W, stronger effect = lower value 1.03 | locus YMR205C, strain PFK2, stronger effect = lower value 1.02 | locus YMR223W, strain ubp8, stronger effect = lower value 1 | locus YMR231W, strain pep5, stronger effect = lower value 1.02 | locus YMR263W, strain SAP30, stronger effect = lower value 1.03 | locus YMR307W, strain GAS1, stronger effect = lower value 1 | locus YNL067W, strain RPL9B, stronger effect = lower value 1.04 | locus YNL071W, strain lat1, stronger effect = lower value 1.03 | locus YNL183C, strain NPR1, stronger effect = lower value 0.965 | locus YNL209W, strain ssb2, stronger effect = lower value 1.01 | locus YNL233W, strain BNI4, stronger effect = lower value 1.03 | locus YNL248C, strain rpa49, stronger effect = lower value 0.965 | locus YNL250W, strain rad50, stronger effect = lower value 0.99 | locus YNL271C, strain bni1, stronger effect = lower value 1 | locus YNL298W, strain CLA4, stronger effect = lower value 0.979 | locus YNL307C, strain MCK1, stronger effect = lower value 1.02 | locus YNL322C, strain KRE1 (second series), stronger effect = lower value 1.02 | locus YNL322C, strain KRE1, stronger effect = lower value 1.02 | locus YNR049C, strain mso1, stronger effect = lower value 1.02 | locus YNR052C, strain pop2, stronger effect = lower value 1.01 | locus YOL012C, strain htz1 1.7 | locus YOL147C, strain pex11, stronger effect = lower value 1 | locus YOR001W, strain rrp6, stronger effect = lower value 1.04 | locus YOR061W, strain CKA2, stronger effect = lower value 1 | locus YOR069W, strain VPS5, stronger effect = lower value 1.01 | locus YOR070C, strain gyp1, stronger effect = lower value 1.02 | locus YOR080W, strain dia2, stronger effect = lower value 1.02 | locus YOR083W, strain WHI5, stronger effect = lower value 0.998 | locus YOR106W, strain vam3, stronger effect = lower value 1.02 | locus YOR136W, strain idh2, stronger effect = lower value 0.987 | locus YOR144C, strain elg1, stronger effect = lower value 0.988 | locus YOR184W, strain ser1, stronger effect = lower value 0.983 | locus YOR231W, strain MKK1, stronger effect = lower value 1.04 | locus YOR265W, strain rbl2, stronger effect = lower value 1.01 | locus YOR270C, strain vph1, stronger effect = lower value 1.03 | locus YOR290C, strain snf2, stronger effect = lower value 0.993 | locus YOR316C, strain cot1, stronger effect = lower value 0.989 | locus YPL051W, strain arl3, stronger effect = lower value 1.02 | locus YPL055C, strain LGE1, stronger effect = lower value 1.07 | locus YPL078C, strain atp4, stronger effect = lower value 0.999 | locus YPL106C, strain sse1, stronger effect = lower value 1.05 | locus YPL240C, strain hsp82, stronger effect = lower value 1.03 | locus YPL256C, strain CLN2, stronger effect = lower value 1.04 | locus YPR119W, strain clb2, stronger effect = lower value 1 | locus YPR141C, strain kar3, stronger effect = lower value 0.982 | locus YPR163C, strain tif3, stronger effect = lower value 0.978 | locus YPR167C, strain met16, stronger effect = lower value 1.01 | strain wtn01, stronger effect = lower value 0.984

Source: PubChem BioAssay AID1159580 (chemical genetic matrix, 2015)
